# Shown are actives, neighbours in structure and some others; about 3% of the full set was active somewhere.
# MITF TRPM1 inh – MITF TRPM1 promoter inhibition in SK-MEL-5 cells; SK-MEL-5 TRPM1 promoter luciferase, 24 h; inhibition, % at 12.5 µM; 330,000 compounds, 0.83% hits;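 active = mean inhibition across replicates of 60% or more, whatever share of single replicates reaches that level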
# CF NFkB inh – blocks PAF-induced NF-kB reporter in cystic fibrosis cells | inhibition, % at 5 µM | KKLEB NF-kB-GFP reporter, GFP fluorescence overnight | 360,000 compounds, 0.86% hits;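 active = at least 50% inhibition at 5 µM, scaled per plate between neutral and stimulator controls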;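 note: PAF is a Pseudomonas aeruginosa culture filtrate used as stimulus; plate controls were PAF-stimulated DMSO wells for no effect and unstimulated DMSO wells for full effect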
# HIF-2a inh – inhibitors of HIF-2a; 360,000 compounds, 0.72% hits; AID 624352; inhibition, % at 18.8 µM; 786-0 RCC cells HIF-2a reporter, luciferase luminescence, overnight;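 active = inhibition of the luminescence signal of 40% or more relative to plate controls, in a single-dose primary screen at 18.75 µM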
# Peg3 prom inh-1 – Peg3 promoter activity inhibition. HeLa PEG-Prom luciferase reporter, luminescence, overnight. inhibition, % at 20 µM. 360,000 compounds, 1.7% hits. AID 588405;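 active = inhibition of at least 50% at 20 µM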
# KKLEB cytotox – reduces viability of KKLEB cystic fibrosis airway cells; activity change (cytotoxicity), % at 5 µM; 360,000 compounds, 0.36% hits; KKLEB CF airway cells viability, ATPlite luminescence, overnight; hits give low values; cells stimulated with P. aeruginosa culture filtrate;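 active = corrected activity change at or below -50% at 5 µM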
# ABHD5 PLIN5 PPI – ABHD5-PLIN5 protein interaction inhibition | 360,000 compounds, 0.78% hits | Q00G26+Q8WTS1 | Split G. princeps luciferase complementation, luminescence, 4 h | inhibition, % at 4 µM;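 active = inhibition above the mean inhibition across every tested compound plus 3 SD, cut at about 22% in these data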;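 note: 0% = DMSO only wells and the 100% control is not disclosed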
# Target sequence (Q00G26 whole entry, looked up): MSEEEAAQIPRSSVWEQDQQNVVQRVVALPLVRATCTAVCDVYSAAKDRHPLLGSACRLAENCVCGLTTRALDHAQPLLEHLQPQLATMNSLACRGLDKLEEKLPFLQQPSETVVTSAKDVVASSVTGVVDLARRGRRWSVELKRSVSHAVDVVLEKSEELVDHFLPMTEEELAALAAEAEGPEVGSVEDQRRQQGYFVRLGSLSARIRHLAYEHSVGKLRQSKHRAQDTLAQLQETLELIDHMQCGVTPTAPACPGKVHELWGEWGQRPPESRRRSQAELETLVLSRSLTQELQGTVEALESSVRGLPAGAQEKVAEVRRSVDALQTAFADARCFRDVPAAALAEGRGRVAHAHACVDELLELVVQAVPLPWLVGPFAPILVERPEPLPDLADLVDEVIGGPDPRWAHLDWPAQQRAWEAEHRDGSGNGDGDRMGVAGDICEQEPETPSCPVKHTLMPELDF
# Target sequence (Q8WTS1 whole entry, looked up): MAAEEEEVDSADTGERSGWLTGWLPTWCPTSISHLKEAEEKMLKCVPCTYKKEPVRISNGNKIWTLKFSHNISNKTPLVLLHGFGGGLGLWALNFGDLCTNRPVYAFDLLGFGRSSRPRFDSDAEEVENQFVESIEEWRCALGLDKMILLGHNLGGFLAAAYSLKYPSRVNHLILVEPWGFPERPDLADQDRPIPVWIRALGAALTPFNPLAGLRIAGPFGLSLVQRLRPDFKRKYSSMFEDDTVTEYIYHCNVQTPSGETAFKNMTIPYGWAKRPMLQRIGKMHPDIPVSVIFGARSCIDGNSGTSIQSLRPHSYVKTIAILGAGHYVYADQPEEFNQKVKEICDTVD
# Peg3 prom inh-2 – Peg3 promoter inhibition confirmation; 1,300 compounds, 84% hits; HeLa PEG-Prom luciferase reporter, luminescence, overnight; AID 602417; shares compounds with Peg3 prom inh-1; inhibition, % at 20 µM;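 active = at 20 µM dose, 40% or more inhibition averaged across four replicates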
# The depositor's hits bear a star; nt = no result shown.
SMILES,MITF TRPM1 inh,CF NFkB inh,HIF-2a inh,Peg3 prom inh-1,KKLEB cytotox,ABHD5 PLIN5 PPI,Peg3 prom inh-2
Cc1cccc(C)c1NC(=O)C1(C)CN(S(C)(=O)=O)CC(=O)N1CCCn1ccnc1 (stereo not given),nt,nt,-2,nt,nt,-14,nt
C=CCc1cccc(/C=N/NC(=O)C(C)Nc2ccc(C)cc2)c1O (stereo not given),26,45,24,55*,-33,7,41*
CCC1CCCCN1S(=O)(=O)c1ccc(C(=O)N(CCCN(C)C)c2nc3cc4c(cc3s2)OCO4)cc1 (stereo not given),23,26,-5,59*,-23,16,70*
COC(=O)c1cc(=O)n(Cc2ccc(F)cc2)c(=NCc2ccc(F)cc2)s1,6,12,5,14,2,-1,nt
COc1cc(OC)cc(C(=O)Nc2ccccc2-c2nnn(CC(=O)Nc3cc(C)on3)n2)c1,-1,17,7,71*,-7,-5,19
O=C(Nc1ccccc1N1CCOCC1)c1cc(-c2ccncc2)nc2ccccc12,8,1,1,63*,-13,3,57*
Nc1ccn([C@@H]2O[C@H](CO)[C@@H](O)[C@@H]2O)c(=O)n1,16,-24,-7,23,5,2,nt
Cc1cc(C(=O)NNC(=O)COc2ccccc2Cl)n[nH]1,9,13,4,-12,7,9,nt
COc1ccccc1C1c2ccc3ccccc3c2Oc2ncn(CCCO)c(=N)c21 (stereo not given),62*,16,1,102*,-6,11,97*
Cc1cnc(NC(=O)c2ccc(OCC3CCCO3)cc2)s1 (stereo not given),26,16,19,53*,-42,1,11
COc1ccc(-c2nc3c(C(=O)NCCN(C)C)cccc3c3ccccc23)cc1,-1,-126,1,95*,-1,-2,99*
CC1=NN(c2ccccc2)C(=O)/C1=C\c1cn(-c2ccccc2)nc1C,-11,-2,9,-10,6,0,nt
C=C(C)CN1CCN(c2c(CCC#N)c(C)c(C#N)c3nc4ccccc4n23)CC1,11,7,7,82*,-5,-3,41*
OC1(c2ccc(Cl)c(Cl)c2)C[n+]2ccccc2N1Cc1ccccc1 (stereo not given),-3,26,-13,95*,-5,2,90*
Cc1ccc(S(=O)(=O)N2[C@@H](c3ccc(Br)cc3)C(C(=O)O)=C[C@H]2C(C)(C)C)cc1,-3,9,12,-2,8,0,nt
Cc1cc(C2=NNC(=NC3CC3)SC2)c(C)n1Cc1ccco1,91*,22,80*,86*,-12,-7,90*
CC(C)CC1C(=O)N(Cc2cn(Cc3ccco3)nn2)CCS(=O)(=O)N1Cc1ccc(-c2ccc(F)cc2)cc1 (stereo not given),nt,48,-28,64*,-21,-3,62*
COC(=O)C1=C[C@@H](C(=O)OC)[C@@H]2C3=C(C(=O)[C@@]2(C)NC(=O)c2ccccc2)[C@H](c2ccccc2)[C@@H]2C(=O)NC(=O)[C@@H]2[C@@H]3C1,6,18,16,10,-6,-9,nt
COCCN(C(=O)CN1CCN(S(=O)(=O)c2ccc(F)cc2)CC1)c1c(N)n(Cc2ccccc2)c(=O)[nH]c1=O,10,3,13,-4,4,-3,nt
CNCC[C@@H](Oc1ccc(C(F)(F)F)cc1)c1ccccc1,-9,14,-12,74*,-21,11,69*
CC(C)n1nc(C(=O)Oc2cc(Cl)ccc2Cl)c2ccccc2c1=O,7,9,3,54*,-13,4,65*
O=C(c1ccco1)N1CCN(c2ncnc3c2[nH]c2ccc(Br)cc23)CC1,-6,-42,16,73*,3,14,85*
N=c1c2c(-c3ccccc3)c(-c3ccccc3)n(Cc3ccccc3)c2ncn1CCO,26,16,34,98*,-10,8,96*
O=C(CCN1C(=O)/C(=C\c2ccccc2F)SC1=S)Nc1ccc(C(=O)O)c(O)c1,-3,-31,-6,4,1,3,nt
O=S(=O)(N[C@H]1C[C@@H](NS(=O)(=O)OCC(Cl)(Cl)Cl)C2CCCCC21)OCC(Cl)(Cl)Cl (stereo not given in full),3,9,-26,61*,11,4,84*
SMILES,MITF TRPM1 inh,CF NFkB inh,HIF-2a inh,Peg3 prom inh-1,KKLEB cytotox,ABHD5 PLIN5 PPI,Peg3 prom inh-2
NNC(=O)c1[nH]c2ccc([N+](=O)[O-])cc2c1-c1ccccc1,nt,-14,13,19,9,-10,nt
O=C1/C(=C/c2ccc(O)c([N+](=O)[O-])c2)SC(=S)N1Cc1ccccc1,5,38,-36,18,-24,4,nt
Cc1cc(NC(=O)c2cncc(Br)c2)ccc1NC(=O)c1cc2ccccc2o1,65*,-3,19,85*,-6,2,35
Cc1ccc(NC(=O)N2CCc3ccccc32)cc1,-6,-1,-96,-108,-13,6,nt
COC(=O)C1=C(C)N(Cc2ccccc2)C(=NCc2cccc(Cl)c2)N[C@H]1c1ccccc1,11,42,-1,101*,-25,18,98*
O=C(CCCN1C(=O)/C(=C\c2cccs2)SC1=S)NNC(=O)c1cccnc1,2,-17,24,1,16,-3,nt
COc1ccc(CCN2C(=O)C=CC2=O)cc1OC,24,6,55*,96*,-4,53*,98*
CC(CN1CCOCC1)OC(=O)c1ccc(Br)cc1 (stereo not given),12,-10,14,1,1,0,nt
Cc1ccc(-n2nc3c(=O)n(CC(=O)NC(C)CCc4ccccc4)nc(C)c3c2C)cc1 (stereo not given),36,-21,12,34,6,4,nt
O=C(Nc1ccc2ccccc2c1)c1ccccc1Cl,nt,-51,-250,-277,9,-7,nt
CCN(Cc1ccccc1)C(=O)COC(=O)[C@@H]1CCCN1C(=O)c1cccs1,4,-9,10,4,10,7,nt
COc1cccc(NC(=S)NC(=O)/C=C/c2ccc(F)cc2)c1,-4,-4,-3,8,-4,-6,nt
CC(C)COc1ccc(C(=O)Nc2ccc(NC(=O)c3ccco3)cc2)cc1,-13,-10,-4,77*,6,-5,38
Cc1nc(NC(=O)c2ccccc2)sc1-c1cc(C(=O)O)nn1Cc1ccccc1,nt,-7,2,1,2,9,nt
CCOC(=O)c1c(C)n(-c2ccc(OC)cc2)c2ccc(O)c(CN(C)C)c12,9,17,24,55*,-11,17,30
COc1ccc(C(NC(C)=O)c2cc(Cl)c3cccnc3c2O)cc1 (stereo not given),23,-4,10,64*,-1,6,64*
COc1ccc(-n2ccn3c(CCC(=O)N4CCN(c5cccc(C)c5C)CC4)nnc3c2=O)cc1,-7,-8,8,1,11,5,nt
Cc1cccc2c1-c1sc(C(=O)NCCCN3CCCC(C)C3)cc1CO2 (stereo not given),7,9,-10,76*,-14,14,99*

# Assay outcomes deposited in PubChem by several laboratories.
